# In publication PMC7862700, “An all-to-all approach to the identification of sequence-specific readers for epigenetic DNA modifications on cytosine”:
# How the values were obtained:
# Assay in all cases: DAPPL (digital affinity profiling via proximity ligation, sequencing); 10 mM Tris-HCl pH 7.5, 50 mM NaCl, 1 mM DTT, 4% glycerol, room temperature, 30 min; GST-TFs on glutathione beads, 16-mer random dsDNA library, 0.1% formaldehyde crosslink after washing; high values mean tight binding
# FEV = target: T1, FEV (Homo sapiens, UniProt Q99581 1-238); settings: protein: recombinant; tags: N-terminal GST; dsDNA, one strand shown
# T1 sequence: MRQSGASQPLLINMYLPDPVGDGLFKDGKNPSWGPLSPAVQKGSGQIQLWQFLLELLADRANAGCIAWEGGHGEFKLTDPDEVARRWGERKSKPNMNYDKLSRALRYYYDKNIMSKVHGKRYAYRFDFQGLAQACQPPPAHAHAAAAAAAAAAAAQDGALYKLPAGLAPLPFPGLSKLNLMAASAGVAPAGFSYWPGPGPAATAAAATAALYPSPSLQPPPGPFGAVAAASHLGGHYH
# Summary of the method: (§1)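 In yeast, human transcription factors were expressed with a GST fusion, then pulled down on glutathione beads and given DNA barcodes. Pooled with a tag-only sample, they were exposed to 200 nmole of a 16-mer random double-stranded DNA library (Tris/NaCl/DTT/glycerol buffer, room temperature, 30 min), washed, crosslinked with 0.1% formaldehyde, proximity-ligated using BsaI/T4 ligase for 1 h at 37 °C, PCR-amplified and read on an Illumina NextSeq500. Each hexamer's frequency of reads for a factor, divided by the matching frequency for the tag-only sample, gives the binding signal.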
# ETV5 = ETV5 (Homo sapiens, UniProt P41161 1-510); settings: protein: recombinant; tags: N-terminal GST; dsDNA, one strand shown
# Summary of the method: as §1
# HSF1 = HSF1 (Homo sapiens, UniProt Q00613 1-529); settings: protein: recombinant; tags: N-terminal GST; chain copies: 3; dsDNA, one strand shown
# Summary of the method: as §1
# SPIC = target: T2, SPIC (Homo sapiens, UniProt Q8N5J4 1-248); settings: protein: recombinant; tags: N-terminal GST; dsDNA, one strand shown
# T2 sequence: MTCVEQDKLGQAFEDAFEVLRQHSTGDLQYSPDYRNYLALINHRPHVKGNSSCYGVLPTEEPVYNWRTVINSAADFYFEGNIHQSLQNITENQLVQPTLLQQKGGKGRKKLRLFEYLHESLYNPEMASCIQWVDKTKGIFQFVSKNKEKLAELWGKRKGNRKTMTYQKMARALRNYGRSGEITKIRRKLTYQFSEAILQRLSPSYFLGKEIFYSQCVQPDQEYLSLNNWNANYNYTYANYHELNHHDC
# Summary of the method: as §1
# ELF4 = ELF4 (Homo sapiens, UniProt Q99607 1-663); settings: protein: recombinant; tags: N-terminal GST; dsDNA, one strand shown
# Summary of the method: as §1
# ELK4 = target: T3, ELK4 (Homo sapiens, UniProt P28324-2 1-405); settings: protein: recombinant; tags: N-terminal GST; dsDNA, one strand shown
# T3 sequence: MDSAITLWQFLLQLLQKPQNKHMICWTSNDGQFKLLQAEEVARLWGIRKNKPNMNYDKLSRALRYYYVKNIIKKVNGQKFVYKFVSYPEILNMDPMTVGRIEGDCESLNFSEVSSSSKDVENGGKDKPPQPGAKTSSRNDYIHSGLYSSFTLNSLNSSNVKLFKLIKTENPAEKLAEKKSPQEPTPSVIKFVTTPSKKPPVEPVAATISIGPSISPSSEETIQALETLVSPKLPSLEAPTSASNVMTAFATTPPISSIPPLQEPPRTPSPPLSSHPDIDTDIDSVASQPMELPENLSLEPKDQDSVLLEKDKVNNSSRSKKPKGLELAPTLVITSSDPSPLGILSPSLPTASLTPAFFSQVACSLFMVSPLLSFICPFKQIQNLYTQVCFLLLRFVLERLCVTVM
# Summary of the method: as §1
# ETV2 = target: T4, ETV2 (Homo sapiens, UniProt O00321 1-342); settings: protein: recombinant; tags: N-terminal GST; dsDNA, one strand shown
# T4 sequence: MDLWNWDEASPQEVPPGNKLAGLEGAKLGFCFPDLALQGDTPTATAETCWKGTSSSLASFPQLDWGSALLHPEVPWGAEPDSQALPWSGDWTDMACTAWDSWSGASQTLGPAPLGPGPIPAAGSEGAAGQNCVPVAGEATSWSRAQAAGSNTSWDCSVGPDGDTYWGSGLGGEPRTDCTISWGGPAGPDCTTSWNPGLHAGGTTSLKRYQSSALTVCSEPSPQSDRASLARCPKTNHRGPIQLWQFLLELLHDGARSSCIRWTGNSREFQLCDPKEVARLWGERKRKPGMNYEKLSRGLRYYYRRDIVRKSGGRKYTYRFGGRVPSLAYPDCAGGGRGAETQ
# Summary of the method: as §1
# ELF3 = target: T5, ELF3 (Homo sapiens, UniProt P78545 1-371); settings: protein: recombinant; tags: N-terminal GST; dsDNA, one strand shown
# T5 sequence: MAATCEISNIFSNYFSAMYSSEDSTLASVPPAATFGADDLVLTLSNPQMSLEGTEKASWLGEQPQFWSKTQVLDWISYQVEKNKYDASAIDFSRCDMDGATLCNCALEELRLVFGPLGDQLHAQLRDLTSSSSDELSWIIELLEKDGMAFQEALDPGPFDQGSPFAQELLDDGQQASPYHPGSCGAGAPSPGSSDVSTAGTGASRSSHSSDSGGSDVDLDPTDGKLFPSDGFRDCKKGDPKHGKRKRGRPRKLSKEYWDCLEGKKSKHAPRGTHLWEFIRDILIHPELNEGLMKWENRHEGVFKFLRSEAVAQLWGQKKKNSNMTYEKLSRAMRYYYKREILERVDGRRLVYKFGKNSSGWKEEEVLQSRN
# Summary of the method: as §1
# CRX = CRX (Homo sapiens, UniProt O43186 1-299); settings: protein: recombinant; tags: N-terminal GST; dsDNA, one strand shown
# Summary of the method: as §1
# ETV1 = ETV1 (Homo sapiens, UniProt P50549 1-477); settings: protein: recombinant; tags: N-terminal GST; dsDNA, one strand shown
# Summary of the method: as §1
# ERF = target: T6, ERF (Homo sapiens, UniProt P50548 1-548); settings: protein: recombinant; tags: N-terminal GST; dsDNA, one strand shown
# T6 sequence: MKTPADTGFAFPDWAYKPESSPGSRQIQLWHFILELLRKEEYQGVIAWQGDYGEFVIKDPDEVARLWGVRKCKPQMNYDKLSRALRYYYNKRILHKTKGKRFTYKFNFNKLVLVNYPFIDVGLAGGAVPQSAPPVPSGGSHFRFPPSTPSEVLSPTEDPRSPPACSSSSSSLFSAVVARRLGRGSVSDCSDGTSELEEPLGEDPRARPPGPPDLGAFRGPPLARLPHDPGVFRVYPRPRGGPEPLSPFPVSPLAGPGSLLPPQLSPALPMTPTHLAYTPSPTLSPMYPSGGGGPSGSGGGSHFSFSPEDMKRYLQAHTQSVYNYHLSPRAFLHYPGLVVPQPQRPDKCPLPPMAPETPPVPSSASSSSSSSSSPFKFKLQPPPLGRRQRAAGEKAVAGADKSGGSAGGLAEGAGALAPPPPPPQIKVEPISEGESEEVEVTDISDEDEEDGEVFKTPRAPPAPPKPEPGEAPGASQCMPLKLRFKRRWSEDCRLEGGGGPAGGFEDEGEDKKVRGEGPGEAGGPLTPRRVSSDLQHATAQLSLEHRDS
# Summary of the method: as §1
# ETV3L = target: T7, ETV3L (Homo sapiens, UniProt Q6ZN32 1-361); settings: protein: recombinant; tags: N-terminal GST; dsDNA, one strand shown
# T7 sequence: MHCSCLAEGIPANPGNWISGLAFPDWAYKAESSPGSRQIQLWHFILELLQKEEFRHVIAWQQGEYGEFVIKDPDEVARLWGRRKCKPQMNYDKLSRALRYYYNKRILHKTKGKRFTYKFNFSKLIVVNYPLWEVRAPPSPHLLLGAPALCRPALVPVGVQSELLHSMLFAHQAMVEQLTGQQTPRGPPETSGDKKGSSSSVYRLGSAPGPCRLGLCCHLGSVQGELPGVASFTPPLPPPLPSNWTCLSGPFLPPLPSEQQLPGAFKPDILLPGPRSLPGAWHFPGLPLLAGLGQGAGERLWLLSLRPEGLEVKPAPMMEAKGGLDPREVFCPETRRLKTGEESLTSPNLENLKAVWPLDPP
# Summary of the method: as §1
# ETS2 = target: T8, ETS2 (Homo sapiens, UniProt P15036 1-469); settings: protein: recombinant; tags: N-terminal GST; dsDNA, one strand shown
# T8 sequence: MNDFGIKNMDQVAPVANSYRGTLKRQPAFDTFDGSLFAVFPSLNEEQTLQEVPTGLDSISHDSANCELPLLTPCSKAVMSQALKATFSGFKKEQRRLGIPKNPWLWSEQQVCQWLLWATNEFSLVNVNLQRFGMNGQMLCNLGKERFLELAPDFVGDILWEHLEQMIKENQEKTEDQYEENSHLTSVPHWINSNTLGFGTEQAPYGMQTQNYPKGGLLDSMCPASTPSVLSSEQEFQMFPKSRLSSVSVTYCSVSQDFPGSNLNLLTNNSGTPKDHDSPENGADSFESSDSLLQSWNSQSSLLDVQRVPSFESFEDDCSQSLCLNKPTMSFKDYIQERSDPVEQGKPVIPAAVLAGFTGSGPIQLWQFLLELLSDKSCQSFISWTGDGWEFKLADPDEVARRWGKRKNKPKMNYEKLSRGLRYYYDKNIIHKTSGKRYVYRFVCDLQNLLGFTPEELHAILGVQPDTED
# Summary of the method: as §1
# SPDEF = target: T9, SPDEF (Homo sapiens, UniProt O95238 1-335); settings: protein: recombinant; tags: N-terminal GST; dsDNA, one strand shown
# T9 sequence: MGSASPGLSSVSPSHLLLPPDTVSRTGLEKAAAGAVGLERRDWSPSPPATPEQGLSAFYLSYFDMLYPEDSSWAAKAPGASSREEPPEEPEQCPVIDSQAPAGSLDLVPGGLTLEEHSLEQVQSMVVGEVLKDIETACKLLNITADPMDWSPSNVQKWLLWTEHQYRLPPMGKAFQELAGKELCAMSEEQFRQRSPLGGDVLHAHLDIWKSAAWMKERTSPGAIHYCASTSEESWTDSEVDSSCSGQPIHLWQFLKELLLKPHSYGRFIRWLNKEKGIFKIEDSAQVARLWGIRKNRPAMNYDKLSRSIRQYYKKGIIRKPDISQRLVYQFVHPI
# Summary of the method: as §1
# ETV7 = target: T10, ETV7 (Homo sapiens, UniProt Q9Y603 1-341); settings: protein: recombinant; tags: N-terminal GST; dsDNA, one strand shown
# T10 sequence: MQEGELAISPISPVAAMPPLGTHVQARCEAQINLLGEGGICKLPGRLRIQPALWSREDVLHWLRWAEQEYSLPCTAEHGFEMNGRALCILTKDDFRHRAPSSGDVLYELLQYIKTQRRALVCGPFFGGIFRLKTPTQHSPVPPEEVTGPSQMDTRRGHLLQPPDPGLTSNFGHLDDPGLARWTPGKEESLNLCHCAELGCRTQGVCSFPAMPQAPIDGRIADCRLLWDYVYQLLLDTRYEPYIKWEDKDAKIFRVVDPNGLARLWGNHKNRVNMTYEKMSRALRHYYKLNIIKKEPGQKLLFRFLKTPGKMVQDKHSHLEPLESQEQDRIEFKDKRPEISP
# Summary of the method: as §1
# ELF5 = target: T11, ELF5 (Homo sapiens, UniProt Q9UKW6-2 1-255); settings: protein: recombinant; tags: N-terminal GST; dsDNA, one strand shown
# T11 sequence: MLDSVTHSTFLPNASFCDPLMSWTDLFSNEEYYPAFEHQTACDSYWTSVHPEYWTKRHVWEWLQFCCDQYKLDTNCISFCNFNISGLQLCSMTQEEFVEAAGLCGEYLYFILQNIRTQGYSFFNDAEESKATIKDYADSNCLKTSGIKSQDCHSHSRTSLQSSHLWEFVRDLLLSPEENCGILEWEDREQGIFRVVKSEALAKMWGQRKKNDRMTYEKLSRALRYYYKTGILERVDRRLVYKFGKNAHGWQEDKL
# Summary of the method: as §1
# ETV3 = target: T12, ETV3 (Homo sapiens, UniProt P41162-2 1-143); settings: protein: recombinant; tags: N-terminal GST; dsDNA, one strand shown
# T12 sequence: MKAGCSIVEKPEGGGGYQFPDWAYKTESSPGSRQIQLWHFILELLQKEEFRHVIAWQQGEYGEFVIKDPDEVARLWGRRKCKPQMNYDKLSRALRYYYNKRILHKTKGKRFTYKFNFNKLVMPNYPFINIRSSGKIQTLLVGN
# Summary of the method: as §1
# ETV6 = ETV6 (Homo sapiens, UniProt P41212 1-452); settings: protein: recombinant; tags: N-terminal GST; dsDNA, one strand shown
# Summary of the method: as §1
# Chain of ETV5 (P41161 whole entry): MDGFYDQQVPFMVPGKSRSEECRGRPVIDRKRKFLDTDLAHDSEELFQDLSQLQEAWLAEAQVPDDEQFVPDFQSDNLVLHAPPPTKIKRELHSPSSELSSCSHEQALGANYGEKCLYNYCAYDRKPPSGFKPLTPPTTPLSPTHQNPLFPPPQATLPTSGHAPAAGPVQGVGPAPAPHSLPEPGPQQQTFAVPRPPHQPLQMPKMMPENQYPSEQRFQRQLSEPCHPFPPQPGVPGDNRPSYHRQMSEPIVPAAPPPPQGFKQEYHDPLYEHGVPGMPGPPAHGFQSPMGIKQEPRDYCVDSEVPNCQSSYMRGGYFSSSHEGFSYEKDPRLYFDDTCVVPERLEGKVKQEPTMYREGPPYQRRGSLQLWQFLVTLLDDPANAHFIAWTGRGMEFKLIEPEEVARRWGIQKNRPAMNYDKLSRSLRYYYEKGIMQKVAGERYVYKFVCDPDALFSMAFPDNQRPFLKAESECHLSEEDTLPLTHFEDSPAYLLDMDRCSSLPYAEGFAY
# Chain of ETV1 (P50549 whole entry): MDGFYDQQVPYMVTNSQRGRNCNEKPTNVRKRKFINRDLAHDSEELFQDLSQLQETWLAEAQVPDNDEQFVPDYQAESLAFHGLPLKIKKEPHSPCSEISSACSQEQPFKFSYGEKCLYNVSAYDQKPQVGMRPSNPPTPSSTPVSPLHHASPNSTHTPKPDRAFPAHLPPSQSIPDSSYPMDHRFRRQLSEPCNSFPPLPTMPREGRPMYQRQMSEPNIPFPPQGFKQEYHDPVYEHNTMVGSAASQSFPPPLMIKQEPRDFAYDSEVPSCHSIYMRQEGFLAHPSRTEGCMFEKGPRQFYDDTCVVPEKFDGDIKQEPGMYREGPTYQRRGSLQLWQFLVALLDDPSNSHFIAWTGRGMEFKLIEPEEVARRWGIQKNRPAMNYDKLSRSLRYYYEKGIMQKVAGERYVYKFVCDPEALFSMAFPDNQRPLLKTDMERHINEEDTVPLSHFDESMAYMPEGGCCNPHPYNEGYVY
# Chain of ETV6 (P41212 whole entry): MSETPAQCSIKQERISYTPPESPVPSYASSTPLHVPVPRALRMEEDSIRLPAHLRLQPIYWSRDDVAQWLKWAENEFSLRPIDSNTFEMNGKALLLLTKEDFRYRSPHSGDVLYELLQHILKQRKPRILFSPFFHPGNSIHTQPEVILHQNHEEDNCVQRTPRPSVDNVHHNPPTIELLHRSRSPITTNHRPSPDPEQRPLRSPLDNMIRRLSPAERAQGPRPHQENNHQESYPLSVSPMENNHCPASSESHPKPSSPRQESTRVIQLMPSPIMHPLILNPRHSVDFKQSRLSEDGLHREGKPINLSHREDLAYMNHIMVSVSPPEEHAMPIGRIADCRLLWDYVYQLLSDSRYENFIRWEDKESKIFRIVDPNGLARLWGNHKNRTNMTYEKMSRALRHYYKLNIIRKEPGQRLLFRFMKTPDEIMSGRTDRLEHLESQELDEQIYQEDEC
# Chain of CRX (O43186 whole entry): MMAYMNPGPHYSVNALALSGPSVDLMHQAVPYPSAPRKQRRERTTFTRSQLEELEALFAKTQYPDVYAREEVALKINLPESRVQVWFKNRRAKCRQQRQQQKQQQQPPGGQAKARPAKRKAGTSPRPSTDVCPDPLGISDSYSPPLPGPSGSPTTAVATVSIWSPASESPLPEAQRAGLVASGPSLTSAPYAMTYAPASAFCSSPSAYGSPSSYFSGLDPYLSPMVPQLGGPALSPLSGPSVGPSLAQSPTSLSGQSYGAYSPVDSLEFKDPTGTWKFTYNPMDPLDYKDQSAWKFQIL
# Chain of ELF4 (Q99607 whole entry): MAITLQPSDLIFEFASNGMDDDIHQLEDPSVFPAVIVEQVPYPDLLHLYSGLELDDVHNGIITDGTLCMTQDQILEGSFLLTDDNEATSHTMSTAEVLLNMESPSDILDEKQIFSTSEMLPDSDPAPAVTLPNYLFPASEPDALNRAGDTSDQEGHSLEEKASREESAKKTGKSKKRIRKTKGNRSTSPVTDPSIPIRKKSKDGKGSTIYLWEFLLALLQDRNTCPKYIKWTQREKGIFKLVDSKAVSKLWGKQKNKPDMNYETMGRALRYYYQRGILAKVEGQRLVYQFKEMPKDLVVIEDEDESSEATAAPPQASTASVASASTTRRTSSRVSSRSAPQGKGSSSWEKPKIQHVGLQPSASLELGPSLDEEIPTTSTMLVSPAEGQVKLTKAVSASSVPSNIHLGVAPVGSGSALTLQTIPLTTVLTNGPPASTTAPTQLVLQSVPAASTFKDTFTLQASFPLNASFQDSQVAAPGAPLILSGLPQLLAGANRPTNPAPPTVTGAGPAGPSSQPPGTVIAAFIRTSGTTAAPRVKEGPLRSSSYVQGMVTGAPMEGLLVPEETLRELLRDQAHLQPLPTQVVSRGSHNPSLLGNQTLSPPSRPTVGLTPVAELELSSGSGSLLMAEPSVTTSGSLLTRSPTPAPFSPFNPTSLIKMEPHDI
# Chain of HSF1 (Q00613 whole entry): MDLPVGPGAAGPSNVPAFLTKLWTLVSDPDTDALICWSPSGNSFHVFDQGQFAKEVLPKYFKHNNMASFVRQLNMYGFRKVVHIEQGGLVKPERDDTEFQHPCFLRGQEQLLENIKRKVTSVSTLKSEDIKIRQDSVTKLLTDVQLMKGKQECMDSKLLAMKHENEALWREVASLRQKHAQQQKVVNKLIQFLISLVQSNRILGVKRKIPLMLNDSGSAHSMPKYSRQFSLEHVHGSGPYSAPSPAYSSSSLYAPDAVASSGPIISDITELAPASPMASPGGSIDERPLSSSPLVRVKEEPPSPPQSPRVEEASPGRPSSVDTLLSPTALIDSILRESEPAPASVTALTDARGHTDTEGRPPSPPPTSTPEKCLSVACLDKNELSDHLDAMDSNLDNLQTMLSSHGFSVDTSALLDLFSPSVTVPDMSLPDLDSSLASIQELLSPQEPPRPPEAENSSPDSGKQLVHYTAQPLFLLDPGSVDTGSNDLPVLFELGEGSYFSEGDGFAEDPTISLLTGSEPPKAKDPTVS
sequence,measurement,setting,value
ACTCCG,binding signal,FEV,"1.49 fold enrichment (6-mer frequency, TF over GST control)"
same,binding signal,ETV5,"1.44 fold enrichment (6-mer frequency, TF over GST control)"
same,binding signal,HSF1,"1.16 fold enrichment (6-mer frequency, TF over GST control)"
same,binding signal,SPIC,"1.35 fold enrichment (6-mer frequency, TF over GST control)"
same,binding signal,ELF4,"1.58 fold enrichment (6-mer frequency, TF over GST control)"
same,binding signal,ELK4,"1.4 fold enrichment (6-mer frequency, TF over GST control)"
same,binding signal,ETV2,"1.4 fold enrichment (6-mer frequency, TF over GST control)"
same,binding signal,ELF3,"1.33 fold enrichment (6-mer frequency, TF over GST control)"
same,binding signal,CRX,"1.04 fold enrichment (6-mer frequency, TF over GST control)"
same,binding signal,ETV1,"1.47 fold enrichment (6-mer frequency, TF over GST control)"
same,binding signal,ERF,"1.37 fold enrichment (6-mer frequency, TF over GST control)"
same,binding signal,ETV3L,"1.52 fold enrichment (6-mer frequency, TF over GST control)"
same,binding signal,ETS2,"1.46 fold enrichment (6-mer frequency, TF over GST control)"
same,binding signal,SPDEF,"1.59 fold enrichment (6-mer frequency, TF over GST control)"
same,binding signal,ETV7,"1.4 fold enrichment (6-mer frequency, TF over GST control)"
same,binding signal,ELF5,"1.32 fold enrichment (6-mer frequency, TF over GST control)"
same,binding signal,ETV3,"1.51 fold enrichment (6-mer frequency, TF over GST control)"
same,binding signal,ETV6,"1.47 fold enrichment (6-mer frequency, TF over GST control)"
